Entries with a potency or affinity are not part of this list. Active and inactive are the calls of the source.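 How the source made its calls: active means fitted half-maximal dose no more than twice the top valid tested dose, for compounds that lower signal; inconclusive means fit invalid, or curve flat with activity between -70 and -30; inactive means potency past limit, curve flat within ±30, or signal increasing.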
Molecular target: NAD-dependent protein deacylase sirtuin-5, mitochondrial (Homo sapiens) (UniProt Q9NXA8)
Sequence (Q9NXA8 whole entry, looked up): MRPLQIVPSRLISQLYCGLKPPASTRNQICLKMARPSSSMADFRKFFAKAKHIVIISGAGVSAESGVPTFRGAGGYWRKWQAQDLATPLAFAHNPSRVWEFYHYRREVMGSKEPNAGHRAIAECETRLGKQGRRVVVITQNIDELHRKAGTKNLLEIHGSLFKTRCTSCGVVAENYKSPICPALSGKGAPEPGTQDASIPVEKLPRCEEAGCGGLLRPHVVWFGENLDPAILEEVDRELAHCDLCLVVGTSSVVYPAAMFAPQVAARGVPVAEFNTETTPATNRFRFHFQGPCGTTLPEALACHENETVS
Experiment: SIRT5 deacylase inhibitors, dose response, biochemical, fluorescence imaging, cherry-pick, set 6 (AID 720597);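 further: lower AMC signal can also come from blocking the trypsin step; 0% = median of neutral control wells and -100% = median of positive control wells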
Settings: Purified SirT5, succinyl-peptide-AMC/trypsin fluorescence; series mostly up to 15 µM; activity change, negative = inhibition: at the top concentration

Row | Structure (SMILES) | activity change, negative = inhibition
1 | C[C@H]1CN([C@@H](C)CO)C(=O)Cc2cc(NC(=O)Nc3ccc(F)cc3)ccc2O[C@@H]1CN(C)C | -9.38% (inactive)
2 | Cc1ccccc1S(=O)(=O)N1CCCCN2[C@H](CO)[C@@H](c3ccc(-c4ccccc4)cc3)[C@H]2C1 | -17.2% (inactive)
3 | C[C@H](CO)N1C[C@H](C)[C@@H](CN(C)S(=O)(=O)c2cccc(F)c2)Oc2ncc(C#CC3CCCCC3)cc2C1=O | 6.48% (inactive)
4 | Cc1ccc(S(=O)(=O)N(C)C[C@H]2OCCCC[C@H](C)Oc3ccc(NS(=O)(=O)c4ccc(Cl)cc4)cc3C(=O)N([C@H](C)CO)C[C@H]2C)cc1 | -1.84% (inactive)
5 | COc1ccc(S(=O)(=O)Nc2ccc3c(c2)C(=O)N([C@@H](C)CO)C[C@@H](C)[C@H](CN(C)Cc2ccc(C(F)(F)F)cc2)OCCCC[C@@H](C)O3)cc1 | -24.5% (inactive)
6 | C[C@@H]1CCCCO[C@H](CN(C)S(=O)(=O)c2ccc(Cl)cc2)[C@H](C)CN([C@H](C)CO)C(=O)c2cc(NS(=O)(=O)c3ccc(F)cc3)ccc2O1 | -23.1% (inactive)
7 | COc1cccc(NC(=O)N2CC(=O)N3[C@H](CO)[C@@H](c4ccc(C#CCC5CCCC5)cc4)[C@@H]3C2)c1 | -15% (inactive)
8 | COc1cccc(NC(=O)N(C)C[C@@H]2Oc3cc(C#Cc4ccccc4)ccc3S(=O)(=O)N([C@H](C)CO)C[C@H]2C)c1 | 16.7% (inactive)
9 | Cc1ccc(S(=O)(=O)N(C)C[C@@H]2OCCCC[C@@H](C)Oc3ccc(NS(=O)(=O)c4ccc(Cl)cc4)cc3C(=O)N([C@H](C)CO)C[C@H]2C)cc1 | -25.3% (inactive)
10 | CC(C)C#Cc1cnc2c(c1)C(=O)N([C@@H](C)CO)C[C@H](C)[C@@H](CN(C)C(=O)CN1CCOCC1)O2 | 11.3% (inactive)
11 | COc1ccc(NC(=O)N(C)C[C@H]2OCCCC[C@@H](C)Oc3ccc(NC(=O)Cc4ccccc4)cc3C(=O)N([C@H](C)CO)C[C@@H]2C)cc1 | 0.973% (inactive)
12 | CCCC(=O)Nc1ccc2c(c1)OC[C@@H](C)N(Cc1ccccc1OC)C[C@@H](C)[C@H](OC)CN(C)C2=O | -13.5% (inactive)
13 | CN(C)Cc1cn(CC[C@H]2CC[C@H](NS(=O)(=O)c3ccccc3)[C@H](CO)O2)nn1 | 0.244% (inactive)
14 | Cc1ccc(NC(=O)C2CC(=O)n3ncnc3N2)cc1 (centres undefined) | 1.3% [at 18 µM] (inactive)
15 | CCCNC(=O)N1[C@@H](CO)[C@@H](c2ccccc2)C12CN(C(=O)CC1CC1)C2 | 4.32% (inactive)
16 | O=C(CCN1CCCCC1)N[C@@H]1CC[C@H](CC(=O)N2CCC(Cc3ccccc3)CC2)O[C@@H]1CO | -14.1% (inactive)
17 | C[C@@H]1CN([C@H](C)CO)S(=O)(=O)c2ccc(/C=C/c3ccccc3)cc2O[C@@H]1CN(C)Cc1ccccc1 | 5.76% (inactive)
18 | C[C@@H]1CN([C@@H](C)CO)C(=O)c2cc(NS(C)(=O)=O)ccc2O[C@@H](C)CCCCO[C@@H]1CN(C)C | -18.9% (inactive)
19 | CO[C@H]1CN(C)C(=O)c2cc(NS(=O)(=O)c3ccc(Oc4ccccc4)cc3)ccc2OC[C@H](C)NC[C@H]1C | -15.4% (inactive)
20 | COc1ccc(NC(=O)Nc2ccc3c(c2)C(=O)N([C@@H](C)CO)C[C@@H](C)[C@@H](CN(C)Cc2ccc(C(F)(F)F)cc2)O3)cc1 | -1.17% [at 3.8 µM] (inactive)
21 | C[C@@H]1CCCCO[C@@H](CN(C)C(=O)Cc2ccccc2)[C@@H](C)CN([C@@H](C)CO)C(=O)c2cc(NC(=O)Nc3ccc(F)cc3)ccc2O1 | -29.6% (inactive)
22 | COCC(=O)Nc1ccc2c(c1)OC[C@H](C)N(CC1CC1)C[C@@H](C)[C@@H](OC)CN(C)C2=O | 13.3% (inactive)
23 | C[C@@H]1CN([C@H](C)CO)C(=O)c2cc(C#CC(C)(C)O)cnc2O[C@H]1CN(C)C(=O)CC1CC1 | 26.7% (inactive)
24 | C[C@@H]1CN([C@H](C)CO)C(=O)Cc2cc(NC(=O)Nc3ccc(F)cc3)ccc2O[C@@H]1CN(C)Cc1ccc2c(c1)OCO2 | -8.82% (inactive)
25 | C[C@@H]1CN([C@@H](C)CO)C(=O)c2cc(-c3cccc(F)c3)cnc2O[C@H]1CN(C)C | -3.87% (inactive)
26 | C[C@@H]1CN([C@H](C)CO)C(=O)c2cc(NC(=O)c3ccncc3)ccc2O[C@@H]1CN(C)C(=O)Nc1ccc2c(c1)OCO2 | -14.6% (inactive)
27 | COc1ccccc1S(=O)(=O)N(C)C[C@@H]1Oc2cc(C#CCC3CCCC3)ccc2S(=O)(=O)N([C@H](C)CO)C[C@H]1C | -8.51% (inactive)
28 | CN(C)C(=O)c1cccc(-c2ccc([C@H]3[C@@H](CO)N4CCCCN(S(C)(=O)=O)C[C@H]34)cc2)c1 | -13.1% (inactive)
29 | COc1ccc(CN(C)C[C@H]2Oc3c(NC(=O)Nc4ccc(F)cc4)cccc3C(=O)N([C@@H](C)CO)C[C@@H]2C)cc1 | -22.5% (inactive)

Reference: PubChem BioAssay AID720597 (Broad Institute, 2013)
